From PubChem BioAssay
For part of these data: Measured potencies and affinities stand elsewhere. Results filed as inconclusive are left out. Unmarked numbers belong to inactive results. This is one part of the list. Calls of active or inactive are those of the source. Unless noted, how the calls were made is not given here.

How the values were obtained:
[1] = RMG-1 ovarian cancer cell viability loss – cherry-pick, dose response (AID 687029;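 active means signal drop whose fitted half-maximal concentration is at most twice the top valid dose, in every test run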;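 further: cells exposed to compound for 96 hours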)
[2] = IOSE-T80 viability loss, PAX8-independent line – cell-based, cherry-pick, selectivity assay for PAX8 inhibitor project, dose response (AID 687032;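 active means fitted half-maximal concentration for viability loss no higher than twice the top valid dose, in every repeat run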;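 further: cells exposed to compound for 96 h before reading; 0% = neutral control wells and -100% = 2 µM mitoxantrone kill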)
[3] = CMV-driven luciferase expression suppression in HEK293 – cell-based, luminescence, dry powder, counter-screen for Pax8 inhibitor project, dose response (AID 743020;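 active means signal-lowering compounds whose fitted half-maximal concentration is at or below twice the top tested dose in every run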;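 further: HEK293 cells stably expressing the CMV luciferase reporter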)
[4] = general cell-killing toxicity readout – plate reader, dry powder samples, cytotoxicity control for PAX8 inhibitor project, dose response (AID 743021)
[5] = viability loss in HeLa cells – cell-based, ATP luminescence, cherry-pick samples, cytotoxicity control, dose response (AID 687004;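 active means a fitted half-maximal concentration no higher than twice the top valid tested dose, with signal falling as cells die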;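 further: 0% = neutral control median and -100% = staurosporine 10 µM control median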)
[6] = IGROV1 cell killing – plate reader, dry powder samples, PAX8 inhibitor project, dose response (AID 743043);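 further: more negative means fewer viable cells or more cytotoxicity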
[7] = toxicity toward immortalized ovarian surface epithelium – cell-based, plate reader, dry powder samples, cytotoxicity control for PAX8 inhibitor project, dose response (AID 743045);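 further: 0% = neutral control median and -100% = positive control median; more negative values mean more cell killing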
[8] = A2780 cell killing – plate reader, dry powder samples, cytotoxicity control, dose response (AID 743046);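 further: 0% = neutral control wells and -100% = cytotoxic reference compound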
[9] = toxicity toward HepG2 liver cells – cell-based, plate reader, cherry-pick, antagonist series, cytotoxicity control, dose response (AID 743416);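 further: 0% = neutral control wells and -100% = positive control wells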
[10] = biological target: Melanocortin receptor 4 (Homo sapiens) (UniProt P32245); assay: blockade of melanocortin 4 receptor signaling – cell-based, plate reader, cherry pick, counter-screen for LGR2 antagonist project, dose response (AID 743444)
[11] = OVCAR-3 cell viability loss – plate reader, dry powder samples, PAX8 inhibitor project, dose response (AID 743044); conditions: NIH:OVCAR-3 ovarian cancer cell viability, stronger effect = lower value; at 4.2 µM unless noted
[12] = OVCAR8 cell viability loss – plate reader, dry powder samples, PAX8 project, dose response (AID 743197)
[13] = small-molecule DNA binding by polarization – biochemical, fluorescence polarization, cherry-pick, counter-screen for EWS/Fli inhibitor project, dose response (AID 720586;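 active means fitted curve reaches a 35% signal fall AC35 below twice the sample's top valid tested dose, actives reach about 48 µM in these data; inactive means the rest, including activity in the rising direction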;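 further: 0% = neutral control median and -100% = 10 µM mitoxantrone control median; lower polarization ratio signals compound binding to DNA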)
[14] = A549 cell cytotoxicity, dose response, cytotoxicity control, plate reader, cherry-pick, antagonist series (AID 743412);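 further: 0% = neutral control wells and -100% = positive control wells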

CC(=O)OC(C)(C)/C=C/C(=O)C(C)(O)C1C(O)CC2(C)C3CC=C4C(CC(O)C(=O)C4(C)C)C3(C)C(=O)CC12C (configuration not stated)
outcome [1]: inactive | outcome [2]: inactive | outcome [3]: inactive | outcome [4]: inactive

O=c1[nH]c2ccccc2n1C1CCN(C(CCc2ccccc2)c2nnnn2-c2ccc3c(c2)OCCO3)CC1 (configuration not stated)
outcome [1]: inactive

CC1=C(O)C(=O)C=C2C1=CC=C1C2(C)CCC2(C)C3CC(C)(C(=O)O)CCC3(C)CCC12C (configuration not stated)
outcome [1]: inactive | outcome [2]: inactive | outcome [3]: inactive

O=c1[nH]c2ccccc2n1C1CCN(C(c2cc3ccccc3o2)c2nnnn2-c2ccc3c(c2)OCCO3)CC1 (configuration not stated)
outcome [1]: inactive

O=c1[nH]c(CN2CC=C(c3ccccc3)CC2)nc2cc(C(F)(F)F)ccc12
outcome [5]: inactive

NC(=O)c1cn(C2OC(CO)C(O)C2O)c2ncnc(N)c12 (configuration not stated)
outcome [1]: inactive | outcome [2]: inactive

CN1C2CCC1/C(=C/c1ccccn1)C(=O)/C2=C\c1ccccn1
outcome [1]: inactive | outcome [2]: inactive | outcome [4]: inactive

COc1cc(C2c3cc4c(c(O)c3CC3COC(=O)C32)OCO4)cc(OC)c1OC (configuration not stated)
outcome [1]: inactive | outcome [2]: inactive | outcome [4]: inactive

COc1ccc(C[C@H]2NC[C@H](O)[C@H]2OC(C)=O)cc1
outcome [1]: inactive | outcome [4]: inactive

CN(C)CC(C(=O)Cc1ccccc1)c1ccccc1 (configuration not stated)
outcome [1]: inactive | outcome [3]: inactive | outcome [4]: inactive

CC(=CCOc1ccc2ccc(=O)oc2c1)C1=CC(=O)C(C)(C)O1
outcome [1]: inactive | outcome [2]: inactive | outcome [4]: inactive

C[C@]12CC[C@H](O)C[C@H]1CC[C@@H]1[C@@H]2CC[C@]2(C)[C@@H](C3=CC(=O)OC3)CC[C@]12O
outcome [1]: inactive | outcome [3]: inactive | outcome [4]: inactive

O=C(C1CC1)N1C[C@@H]2N[C@H](C1)[C@@H]2c1ccc(-c2ccncc2)cc1
outcome [1]: inactive | outcome [2]: inactive | outcome [4]: inactive

COC(=O)C12OCC34C(CC5C(C)=C(O)C(=O)CC5(C)C3C(O)C1O)OC(=O)C(OC(=O)/C=C(\C)C(C)C)C24 (configuration not stated)
outcome [1]: inactive | outcome [2]: inactive | outcome [4]: inactive

COC1C(O)C(C)OC(OC2CCC3(C)C(CCC4C3C(O)CC3(C)C(C5=CC(=O)OC5)CCC43O)C2)C1O (configuration not stated)
outcome [1]: inactive | outcome [2]: inactive | outcome [4]: inactive

O=C1NC2C(O)C(O)C(O)C(O)C2c2cc3c(c(O)c21)OCO3 (configuration not stated)
outcome [1]: inactive | outcome [2]: inactive | outcome [4]: inactive

Cc1ccc(OC(=O)N(C)C[C@@H]2OCc3ccccc3-c3c(n(C)c4ccccc34)C(=O)N([C@@H](C)CO)C[C@H]2C)cc1
outcome [1]: inactive | outcome [2]: inactive | outcome [4]: inactive | outcome [6]: inactive | outcome [7]: inactive | activity change, negative = cytotoxicity [8]: -16.8% [at 8 µM]

COC(=O)C1=C(c2ccc(F)cc2OCc2ccccc2)C[C@@H]2CC[C@H]1N2C(=O)NCc1ccc(C)cc1
outcome [1]: inactive | outcome [3]: inactive | outcome [4]: inactive

CC(=O)OC1CC(OC2C(O)CC(OC3C(O)CC(OC4CCC5(C)C(CCC6C5CCC5(C)C(C7=CC(=O)OC7)CCC65O)C4)OC3C)OC2C)OC(C)C1OC1OC(CO)C(O)C(O)C1O (configuration not stated)
outcome [1]: inactive | outcome [2]: inactive | outcome [4]: inactive

Cc1ccc(C(=O)N[C@@H](C)CN2C3=NC[C@@H](Cc4ccccc4)N3C[C@H]2Cc2ccc(O)cc2)cc1Br
outcome [1]: inactive | outcome [3]: inactive | outcome [4]: inactive

COC1CC2C=C(C)C=CC=CC(=O)NC(c3ccccc3)CC=CCCC(O)CC(=O)C2=C1O (configuration not stated)
outcome [1]: inactive | outcome [3]: inactive

COc1cccc(C(c2nnnn2Cc2ccccc2)N2CCC(n3c(=O)[nH]c4ccccc43)CC2)c1OC (configuration not stated)
outcome [1]: inactive | outcome [2]: inactive | outcome [4]: inactive

C[C@@H]1O[C@@H](O[C@H]2C[C@@H](O)[C@]3(CO)[C@H]4[C@H](O)C[C@]5(C)[C@@H](C6COC(=O)C6)CC[C@]5(O)[C@@H]4CC[C@]3(O)C2)[C@H](O)[C@H](O)[C@H]1O (some centres not stated)
outcome [1]: inactive | outcome [2]: inactive | outcome [4]: inactive

Cc1c(C(=O)c2cccc3ccccc23)c2cccc3c2n1[C@H](CN1CCOCC1)CO3
outcome [1]: inactive | outcome [3]: inactive | outcome [4]: inactive

CSCCC(c1nnnn1Cc1ccccc1)N1CCC(n2c(=O)[nH]c3ccccc32)CC1 (configuration not stated)
outcome [1]: inactive | outcome [3]: inactive | outcome [4]: inactive

CC12CCC3C(CCC4(O)CC(O)CCC34C=O)C1(O)CCC2C1=CC(=O)OC1 (configuration not stated)
outcome [1]: inactive | outcome [2]: inactive | outcome [4]: inactive

CC1CCC/C=C/C2CC(O)CC2C(O)/C=C/C(=O)O1 (configuration not stated)
outcome [1]: inactive | outcome [2]: inactive | outcome [4]: inactive

O=C(c1ccccc1)C(CN1CCCC1)c1ccccc1 (configuration not stated)
outcome [1]: inactive | outcome [2]: inactive | outcome [4]: inactive

CCC(C)C1NC(=O)C(NC(=O)C(CC(C)C)N(C)C(=O)C2CCCN2C(=O)C(C)O)C(C)OC(=O)C(Cc2ccc(OC)cc2)N(C)C(=O)C2CCCN2C(=O)C(CC(C)C)NC(=O)[C@H](C)C(=O)[C@H](C(C)C)OC(=O)CC1O (some centres not stated)
outcome [1]: inactive | outcome [3]: inactive | outcome [4]: inactive

N#CC(C#N)=NNc1ccc(-n2ccc(C(F)(F)F)n2)cc1
outcome [1]: inactive | outcome [4]: inactive

CCC1CN2CCc3cc(OC)c(OC)cc3C2CC1CC1NCCc2c1[nH]c1ccc(O)cc21 (configuration not stated)
outcome [1]: inactive | outcome [2]: inactive | outcome [4]: inactive

NC(=S)c1cn(C2OC(CO)C(O)C2O)c2ncnc(N)c12 (configuration not stated)
outcome [1]: inactive | outcome [3]: inactive | outcome [4]: inactive

C[C@]12CC[C@H](O)C[C@H]1CC[C@@H]1[C@@H]2C[C@@H](O)[C@]2(C)[C@@H](C3=CC(=O)OC3)CC[C@]12O
outcome [1]: inactive | outcome [2]: inactive | outcome [4]: inactive

COc1ccc(C(c2nnnn2Cc2ccccc2)N2CCC(n3c(=O)[nH]c4ccccc43)CC2)cc1 (configuration not stated)
outcome [1]: inactive | outcome [3]: inactive | outcome [4]: inactive

CC1CC(C)CC(C)C(O)C(C#N)=CC=CCC(C2CCCC2C(=O)O)OC(=O)CC(O)C(C)C1 (configuration not stated)
outcome [1]: inactive | outcome [3]: inactive | outcome [4]: inactive

COc1ccc(CC2C(=O)NC(C)C(=O)N(C)C3C(=O)N(C)C(Cc4ccc(O)c(c4)Oc4ccc(cc4)C3O)C(=O)NC(C)C(=O)NC(C)C(=O)N2C)cc1 (configuration not stated)
outcome [1]: inactive | outcome [2]: inactive | outcome [4]: inactive

CC(=O)OC(C)(C)/C=C/C(=O)C(C)(O)C1[C@H](O)C[C@@]2(C)C3CC=C4C(CC[C@@H](O)C4(C)C)[C@]3(CO)C(=O)C[C@]12C (some centres not stated)
outcome [1]: inactive | outcome [3]: inactive | outcome [4]: inactive

COc1cccc(C(c2nnnn2-c2ccc3c(c2)OCCO3)N2CCC(n3c(=O)[nH]c4ccccc43)CC2)c1OC (configuration not stated)
outcome [1]: inactive | outcome [2]: inactive | outcome [4]: inactive

O=C1NC2C(=CC(O)C(O)C2O)c2cc3c(cc21)OCO3 (configuration not stated)
outcome [1]: inactive | outcome [3]: inactive | outcome [4]: inactive

CCC(C)(O)C(=O)OC1C(=O)OC2CC3C(C)=CC(=O)C(O)C3(C)C3C4(O)OCC23C1C(C)C4O (configuration not stated)
outcome [3]: inactive | outcome [4]: inactive

N#Cc1ccc2nc(-c3ccc(CN4CCC(n5c(=O)[nH]c6ccccc65)CC4)cc3)c(-c3ccccc3)nc2c1
outcome [1]: inactive | outcome [4]: inactive

CCC(c1nnnn1Cc1ccccc1)N1CCC(n2c(=O)[nH]c3ccccc32)CC1 (configuration not stated)
outcome [3]: inactive

COc1cc2c(cc1OC)CN(c1ccc([N+](=O)[O-])c(C(F)(F)F)c1)CC2
outcome [9]: inactive | outcome [10]: inactive

O=c1[nH]c2ccccc2n1C1CCN(C(c2ccccc2OC(F)(F)F)c2nnnn2Cc2ccccc2)CC1 (configuration not stated)
outcome [9]: inactive

O=C(Cc1ccccn1)N1CCCCN2[C@@H](CO)[C@@H](c3ccc(-c4ccc(F)cc4)cc3)[C@@H]2C1
outcome [2]: inactive | outcome [3]: inactive | outcome [4]: inactive | outcome [6]: inactive | max activity [11]: 9.98% | outcome [7]: inactive | outcome [8]: inactive | outcome [12]: inactive

CC(C)(C)n1cc(C(=O)c2ccc3ccccc3c2O)cn1
outcome [9]: inactive

CC1CC(C)(O)CC(C(O)CC2CC(=O)NC(=O)C2)C1=O (configuration not stated)
outcome [3]: inactive | outcome [4]: inactive

COC1=C(C)C(=O)C2=C(C1=O)C(CO)N1C(C#N)C3CC4C(C1C2N1CCOC41)N3C (configuration not stated)
outcome [1]: inactive | outcome [4]: inactive

C=Cc1cc(OC)c2c(c1)c(=O)oc1c2cc(OC)c2c(O)ccc(C3OC(C)C(O)C(C)(O)C3O)c21 (configuration not stated)
outcome [1]: inactive | outcome [4]: inactive

C[C@]12CC[C@H]3[C@@H](CC[C@]4(O)C[C@@H](O)CC[C@]34C=O)[C@@]1(O)CC[C@@H]2C1=CC(=O)OC1
outcome [4]: inactive

CC(=O)OC1CC(OC2C(O)CC(OC3C(O)CC(OC4CCC5(C)C(CCC6C5CCC5(C)C(C7=CC(=O)OC7)C(O)CC65O)C4)OC3C)OC2C)OC(C)C1OC1OC(CO)C(O)C(O)C1O (configuration not stated)
outcome [1]: inactive | outcome [4]: inactive

CC(N)C(=O)NC1C2C(=C(O)CC(O)C2O)C(=O)OC1(C)C(Cl)Cl (configuration not stated)
outcome [1]: inactive | outcome [4]: inactive

COc1cccc(-c2nc3ccc(N4CCN(C)CC4)cc3[nH]2)c1
outcome [9]: inactive

CC1OC(OC2C=C3CCC4C(CCC5(C)C(c6ccc(=O)oc6)CCC45O)C3(C)CC2)C(O)C(OC2OC(CO)C(O)C(O)C2O)C1O (configuration not stated)
outcome [1]: inactive | outcome [4]: inactive

CC12CCC(O)CC1CCC1C2CCC2(C)C(C3=CC(=O)OC3)CCC12O (configuration not stated)
outcome [1]: inactive | outcome [4]: inactive

O=C1NC(=O)N(CCc2ccc(F)cc2)C(=O)/C1=C/C=C/c1ccccc1
outcome [13]: inactive

O=C(O)c1nn(Cc2ccc(Cl)cc2Cl)c2ccccc12
outcome [14]: inactive | outcome [9]: inactive | outcome [10]: inactive

COC(=O)C1=C(c2ccc(F)cc2OCc2ccccc2)C[C@@H]2CC[C@H]1N2C(=O)NCc1ccc(C(F)(F)F)cc1
outcome [1]: inactive | outcome [4]: inactive

C[C@@H]1O[C@@H](O[C@@H]2C=C3CC[C@@H]4C(CC[C@]5(C)[C@@H](c6ccc(=O)oc6)CC[C@]45O)[C@@]3(C)CC2)[C@H](O)[C@H](O)[C@H]1O (some centres not stated)
outcome [4]: inactive

Clc1cccc(N2Cc3cc(-c4ccccc4)ccc3-n3nncc3C2)c1
outcome [14]: inactive | outcome [9]: inactive

CCCCCCCCCCCCn1ccc(=N)cc1
outcome [1]: inactive | outcome [4]: inactive

CC(=O)OC1CC(OC2C(O)CC(OC3C(O)CC(OC4CCC5(C)C(CCC6C5CC(O)C5(C)C(C7=CC(=O)OC7)CCC65O)C4)OC3C)OC2C)OC(C)C1OC1OC(CO)C(O)C(O)C1O (configuration not stated)
outcome [1]: inactive | outcome [4]: inactive

CNC(=O)Oc1cccc(-c2cn3cc(Cl)ccc3n2)c1
outcome [14]: inactive | outcome [9]: inactive

C[C@]12CCC3C(CCC4=CC(O)CC[C@@]43/C=N/O)C1(O)CCC2C1=CC(=O)OC1 (some centres not stated)
outcome [3]: inactive

CC(C)(O)/C=C/C(=O)C(C)(O)C1C(O)CC2(C)C3CC=C4C(C=C(O)C(=O)C4(C)C)C3(C)C(=O)CC12C (configuration not stated)
outcome [2]: inactive | outcome [4]: inactive
